According to PubChem BioAssay (EPA / NIEHS):
Some structures have more than one record in an assay (separate samples or runs), and their calls can disagree. The source made the active and inactive calls. Rule for the calls: active = hit-call score of the fitted dose curve at least 0.9, where 1 is the maximum; inactive = score below 0.9.

Key:
[1] = read-out: Vascular endothelial growth factor receptor 2 (Homo sapiens) (UniProt P35968); assay: BSK_4H_VEGFRII: BioMAP Diversity Plus: 4H Assay for Vascular endothelial growth factor receptor 2 (VEGFR2) Biomarker Activity (AID 2283031); conditions: primary human endothelial cells (HUVEC); actives raise or lower the signal;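 for AC50: cell-surface VEGFR2 protein level quantified by ELISA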
How it was run: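 ELISA read-out of VEGFRII in primary human umbilical vein endothelium, taken 24 h after chemical treatment. Responses are expressed relative to DMSO, with bidirectional fitting.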

[2] = read-out: Human Leukocyte Antigen - DR isotype (HLADR), HLA-DRA (gene 3122); assay: BSK_BE3C_HLADR: BioMAP Diversity Plus: BE3C Assay for Human Leukocyte Antigen - DR isotype (HLADR) Biomarker Activity (AID 2283032); conditions: primary human bronchial epithelial cells; actives raise or lower the signal
How it was run: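 Human primary bronchial epithelial cells in the BE3C system were exposed to chemicals for 24 h, after which HLA-DR levels were quantified by ELISA. Activity was fitted bidirectionally, gain or loss of signal, against DMSO as negative control and baseline.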

[3] = read-out: Vascular cell adhesion molecule 1 (VCAM1), VCAM1 (gene 7412); assay: BSK_4H_VCAM1: BioMAP Diversity Plus: 4H Assay for Vascular cell adhesion molecule 1 (VCAM1) Biomarker Activity (AID 2283033); conditions: primary human endothelial cells (HUVEC); actives raise or lower the signal
How it was run: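 Primary human umbilical vein endothelial cells were exposed to chemicals for 24 h, after which VCAM-1 was quantified by ELISA. Responses were fitted bidirectionally against DMSO as negative control and activity baseline.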

[4] = read-out: Interferon-gamma inducible Protein 10 (IP10), CXCL10 (gene 3627); assay: BSK_BE3C_IP10: BioMAP Diversity Plus: BE3C Assay for Interferon-gamma inducible Protein 10 (IP10) Biomarker Activity (AID 2283034); conditions: primary human bronchial epithelial cells; actives raise or lower the signal
How it was run: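 Human primary bronchial epithelial cells were exposed to chemicals for 24 hours, after which IP-10 levels were measured by ELISA. Data were fitted bidirectionally against DMSO, which served as the negative control and activity baseline.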

[5] = read-out: Monokine induced gamma interferon (MIG), CXCL9 (gene 4283); assay: BSK_BE3C_MIG: BioMAP Diversity Plus: BE3C Assay for Monokine induced gamma interferon (MIG) Biomarker Activity (AID 2283035); conditions: primary human bronchial epithelial cells; actives raise or lower the signal
How it was run: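 MIG level was determined by ELISA after 24 h chemical treatment of primary human bronchial epithelial cells. Values were fitted bidirectionally with DMSO as the negative control and activity baseline.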

[6] = read-out: Transforming growth factor beta 1 (TGFb1), TGFB1 (gene 7040); assay: BSK_BE3C_TGFb1: BioMAP Diversity Plus: BE3C Assay for Transforming growth factor beta 1 (TGFb1) Biomarker Activity (AID 2283036); conditions: primary human bronchial epithelial cells; actives raise or lower the signal
How it was run: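 Human primary bronchial epithelial cells (BE3C system) were dosed with chemical and TGF-b1 levels measured by ELISA at 24 h. Activity was fitted bidirectionally relative to DMSO negative control as baseline.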

[7] = read-out: Plasminogen activator inhibitor-1 (PAI1), SERPINE1 (gene 5054); assay: BSK_BE3C_PAI1: BioMAP Diversity Plus: BE3C Assay for Plasminogen activator inhibitor-1 (PAI1) Biomarker Activity (AID 2283037); conditions: primary human bronchial epithelial cells; actives raise or lower the signal
How it was run: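 Human primary bronchial epithelial cells were exposed to chemical for 24 h, then PAI-1 was quantified by ELISA. Activity was fitted bidirectionally relative to the DMSO negative control baseline.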

[8] = read-out: urokinase plasminogen activator (uPA), PLAU (gene 5328); assay: BSK_BE3C_uPA: BioMAP Diversity Plus: BE3C Assay for urokinase plasminogen activator (uPA) Biomarker Activity (AID 2283038); conditions: primary human bronchial epithelial cells; actives raise or lower the signal
How it was run: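 Bronchial epithelial cells (human, primary); chemical 24 h; uPA by ELISA; bidirectional fit vs DMSO. SRB (0.1%, after 10% TCA fixation, 560 nm) in parallel cultures for cytotoxicity.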

[9] = read-out: Interleukin-6 (IL6), IL6 (gene 3569); assay: BSK_CASM3C_IL6: BioMAP Diversity Plus: CASM3C Assay for Interleukin-6 (IL6) Biomarker Activity for (AID 2283040); conditions: primary human coronary artery smooth muscle cells; actives raise or lower the signal
[10] = read-out: Tissue plasminogen activator (tPA), PLAT (gene 5327); assay: BSK_BE3C_tPA: BioMAP Diversity Plus: BE3C Assay for Tissue plasminogen activator (tPA) Biomarker Activity (AID 2283041); conditions: primary human bronchial epithelial cells; actives raise or lower the signal;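 note: tPA level quantified by ELISA one day after compound addition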
How it was run: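 Human primary bronchial epithelial cells were dosed with chemical and tPA biomarker levels measured by ELISA 24 hours later. Activity was fitted bidirectionally against DMSO as negative control and baseline.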

[11] = read-out: Interleukin-8 (IL8), CXCL8 (gene 3576); assay: BSK_CASM3C_IL8: BioMAP Diversity Plus: CASM3C Assay for Interleukin-8 (IL8) Biomarker Activity (AID 2283042); conditions: primary human coronary artery smooth muscle cells; actives raise or lower the signal;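 note: IL-8 protein level quantified by ELISA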
[12] = read-out: Human Leukocyte Antigen - DR isotype (HLADR), HLA-DRA (gene 3122); assay: BSK_CASM3C_HLADR: BioMAP Diversity Plus: CASM3C Assay for Human Leukocyte Antigen - DR isotype (HLADR) Biomarker Activity (AID 2283043); conditions: primary human coronary artery smooth muscle cells; actives raise or lower the signal;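 note: cell-surface HLA-DR protein level quantified by ELISA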
[13] = read-out: Macrophage colony-stimulating factor (MCSF), CSF1 (gene 1435); assay: BSK_CASM3C_MCSF: BioMAP Diversity Plus: CASM3C Assay for Macrophage colony-stimulating factor (MCSF) Biomarker Activity (AID 2283044); conditions: primary human coronary artery smooth muscle cells; actives raise or lower the signal;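 note: M-CSF protein amount quantified by ELISA after 24 h exposure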
[14] = read-out: Monocyte Chemoattractant Protein-1 (MCP1), CCL2 (gene 6347); assay: BSK_CASM3C_MCP1: BioMAP Diversity Plus: CASM3C Assay for Monocyte Chemoattractant Protein-1 (MCP1) Biomarker Activity (AID 2283046); conditions: primary human coronary artery smooth muscle cells; actives raise or lower the signal;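 note: MCP-1 level quantified by ELISA 24 h after dosing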
[15] = BSK_CASM3C_Proliferation: Cell Proliferation Assessment in the BioMAP Diversity Plus: CASM3C Assay (AID 2283047); conditions: primary human coronary artery smooth muscle cells;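 note: sulforhodamine B total protein stain as relative cell number at 560 nm; sub-confluent cells exposed 48 h before staining; fitted both ways against DMSO so gain or loss of cell number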
[16] = read-out: Monokine induced gamma interferon (MIG), CXCL9 (gene 4283); assay: BSK_CASM3C_MIG: BioMAP Diversity Plus: CASM3C Assay for Monokine induced gamma interferon (MIG) Biomarker Activity (AID 2283048); conditions: primary human coronary artery smooth muscle cells; actives raise or lower the signal;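 note: MIG protein level measured by ELISA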
[17] = read-out: serum amyloid A (SAA), SAA1 (gene 6288); assay: BSK_CASM3C_SAA: BioMAP Diversity Plus: CASM3C Assay for serum amyloid A (SAA) Biomarker Activity (AID 2283049); conditions: primary human coronary artery smooth muscle cells; actives raise or lower the signal;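 note: SAA protein level quantified by ELISA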
[18] = BSK_CASM3C_SRB: Viability Assessment in the BioMAP Diversity Plus: CASM3C Assay (AID 2283050); conditions: primary human coronary artery smooth muscle cells;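 note: total protein by SRB staining as cytotoxicity measure in parallel cultures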
[19] = read-out: Low-density lipoprotein receptor (LDLR), LDLR (gene 3949); assay: BSK_CASM3C_LDLR: BioMAP Diversity Plus: CASM3C Assay for Low-density lipoprotein receptor (LDLR) Biomarker Activity (AID 2283045); conditions: primary human coronary artery smooth muscle cells; actives raise or lower the signal;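 note: LDLR protein level on the cell surface quantified by ELISA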
[20] = read-out: Urokinase-type plasminogen activator receptor (uPAR), PLAUR (gene 5329); assay: BSK_BE3C_uPAR: BioMAP Diversity Plus: BE3C Assay for Urokinase-type plasminogen activator receptor (uPAR) Biomarker Activity (AID 2283039); conditions: primary human bronchial epithelial cells; actives raise or lower the signal;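 note: uPAR protein level measured by ELISA on the cells; cells exposed to compound for one day before measurement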
How it was run: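 Primary human bronchial epithelial cells were dosed with chemical and harvested 24 h later; uPAR was quantified by ELISA. Activity was fitted bidirectionally against DMSO as negative control and baseline.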

Measured: AC50

c1ccc2c(c1)c1cccc3ccc4cccc2c4c31
not listed: [19] | [20]
inactive: all other assays above

CCCCCCCCCCCCCCCCCC(=O)OCC(CC)CCCC (stereo not given)
active: [7] 0.25 µM
not listed: [10] | [20]
inactive: all other assays above

C=C[Si](OCC)(OCC)OCC
not listed: [20]
inactive: all other assays above

c1ccc2sc(SN(C3CCCCC3)C3CCCCC3)nc2c1
active: [1] 5.07 µM | [3] 5.45 µM | [4] 2.67 µM | [15] 0.117 µM
not listed: [10] | [20]
inactive: all other assays above

CC(=O)Nc1ccccc1O
not listed: [20]
inactive: all other assays above

CCCCCCCCC=O
inactive: all assays above

CC(=O)/C=C/C1=C(C)CCCC1(C)C
not listed: [20]
inactive: all other assays above

C#C[C@]1(O)CC[C@H]2[C@@H]3CCC4=Cc5oncc5C[C@]4(C)[C@H]3CC[C@@]21C
active: [3] 30.1 µM | [4] 31.2 µM | [19] 33.9 µM | [14] 0.92 µM | [15] 3.97 µM | [18] 20 µM
not listed: [20]
inactive: all other assays above

CCCCC/C=C/C=C/C=O
active: [1] 20 µM | [2] 20 µM | [3] 33.3 µM | [4] 28.4 µM | [5] 34.3 µM | [8] 31.3 µM | [12] 23.7 µM | [13] 20 µM | [14] 36.1 µM | [15] 30.3 µM | [18] 32.3 µM
inactive: [6] | [7] | [20] | [9] | [11] | [19] | [16] | [17]

O=[N+]([O-])c1cc(C(F)(F)F)ccc1Cl
not listed: [10]
inactive: all other assays above

N#Cc1ccc(CC(=NNC(=O)Nc2ccc(OC(F)(F)F)cc2)c2cccc(C(F)(F)F)c2)cc1
not listed: [10]
inactive: all other assays above

CC[Si](OC(C)=O)(OC(C)=O)OC(C)=O
inactive: [1] | [2] | [3] | [4] | [5] | [7] | [8] | [9] | [11] | [12] | [13] | [19] | [14] | [15] | [16] | [17] | [18]
active: [3] 0.195 µM
